# Screening results from PubChem BioAssay.
# Rows were chosen to be rich in hits. Some 3.6% of all compounds tested hit in one or more screens of this group.
# Anthrax LF prot = anthrax lethal factor protease inhibition | P15917 | multiplex microsphere protease cleavage assay, LF | inhibition, % at 10 µM | hit rate 0.12% among 360,000
# Target sequence (P15917 whole entry, looked up): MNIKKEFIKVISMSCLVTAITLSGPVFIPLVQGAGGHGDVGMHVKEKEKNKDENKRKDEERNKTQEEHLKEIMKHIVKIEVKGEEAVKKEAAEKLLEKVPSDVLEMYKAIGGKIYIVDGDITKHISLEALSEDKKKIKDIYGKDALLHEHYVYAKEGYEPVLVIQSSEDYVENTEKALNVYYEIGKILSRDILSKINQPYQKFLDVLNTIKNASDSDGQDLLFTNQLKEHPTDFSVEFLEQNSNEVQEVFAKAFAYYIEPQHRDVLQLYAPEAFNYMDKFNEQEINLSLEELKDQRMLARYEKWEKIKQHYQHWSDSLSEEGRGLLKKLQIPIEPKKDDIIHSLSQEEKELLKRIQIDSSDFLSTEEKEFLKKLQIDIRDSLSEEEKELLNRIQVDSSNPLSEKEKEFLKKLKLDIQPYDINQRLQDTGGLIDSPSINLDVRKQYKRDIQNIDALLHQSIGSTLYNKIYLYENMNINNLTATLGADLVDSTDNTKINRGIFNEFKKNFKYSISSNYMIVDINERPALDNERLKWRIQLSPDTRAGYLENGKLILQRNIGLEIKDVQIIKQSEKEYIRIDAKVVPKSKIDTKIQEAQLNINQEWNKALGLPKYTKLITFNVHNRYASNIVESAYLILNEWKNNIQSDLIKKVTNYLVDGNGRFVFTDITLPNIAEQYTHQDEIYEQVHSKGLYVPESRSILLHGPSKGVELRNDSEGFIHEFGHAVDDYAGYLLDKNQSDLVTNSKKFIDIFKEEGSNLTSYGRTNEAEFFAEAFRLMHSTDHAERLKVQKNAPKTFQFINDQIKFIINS
# SARS 3CLpro inh = SARS-CoV 3CLpro protease inhibition | AID 1706 | P0C6X7 | hit rate 0.14% among 290,000 | inhibition, % at 6 µM | recombinant SARS-CoV 3CLpro, quenched FRET peptide cleavage; in the data active means inhibition above about 12%
# BoNT-F LC inh = inhibitors of Botulinum neurotoxin F light chain protease; Multiplex microsphere protease cleavage assay, flow cytometry; hit rate 0.22% among 360,000; inhibition, % at 10 µM; in the data active means inhibition above about 35%, passing the limit was not always enough; inconclusive means no clear call, values can overlap the other calls
# BoNT A protease = inhibitors of Botulinum neurotoxin A light chain protease; multiplex microsphere protease substrate cleavage, flow cytometry; inhibition, % at 10 µM; hit rate 0.17% among 360,000; AID 588499
# BJeLR lethal = kills HRASV12-expressing BJeLR cells. hit rate 0.17% among 300,000. inhibition, % (no concentration beside the values). BJeLR (HRASV12) viability, CellTiter-Glo ATP luminescence, 48 h. AID 1554; in the data active means inhibition above about 50%; inconclusive means no clear call, values can overlap the other calls
# Autofluor counter = compound fluorescence in toxin protease inhibitor counterscreen; AID 624483; hit rate 3.1% among 360,000; fluorescence intensity (test concentration not listed); compound autofluorescence counterscreen, microsphere flow cytometry; active compounds read high; in the data active means fluorescence intensity above about 16000; inconclusive means no clear call, values can overlap the other calls
# Hits are given with their value; 0 = inactive; ? = inconclusive; - = not tested or not shown. Unless noted, no stated cut-off is given here; in the data, active means inhibition above about 30%; inconclusive means no clear call, values can overlap the other calls; inactive means below that.
SMILES,Anthrax LF prot,SARS 3CLpro inh,BoNT-F LC inh,BoNT A protease,BJeLR lethal,Autofluor counter
COc1ccc(-c2csc(-c3cc4ccccc4oc3=N)n2)cc1,0,0,0,39.4,0,0
O=C(O)CCC(=O)N1CCc2cc(S(=O)(=O)NC3CCCc4ccccc43)ccc21 (configuration not stated),0,0,0,0,0,0
COc1ccc(CNC2=CC(=O)CC(C)(C)C2)cc1,0,0,0,0,0,24712
CCn1c(Cc2ccccc2)nnc1SCC(=O)OC(C)C,0,0,0,0,0,21705
COc1ccccc1C(=O)NC(=S)/C=C1/N(C)c2ccccc2C1(C)C,0,0,0,49.2,0,0
O=C(OCC(=O)N1CCOCC1)c1ccc(Cl)nc1,0,0,0,0,0,22562
CCOc1cc(N(CC)CC)ccc1/C=C(/C#N)c1nc2ccccc2[nH]1,0,0,42,0,0,0
N#Cc1c2n(c3c(=O)n(Cc4ccccc4)cnc13)CCCC2,0,0,0,0,0,17920
O=C(NC(=S)Nc1nc(-c2ccc(Br)cc2)cs1)c1cccnc1,0,0,0,0,0,23721
CCCCn1nnnc1C(c1ccccc1)N1CCN(C(=O)c2ccco2)CC1 (configuration not stated),0,-,0,0,-,0
CC1Cc2ccccc2N1Cc1nc2cc(Cl)ccc2c(=O)[nH]1 (configuration not stated),0,0,0,0,0,0
O=C(O)c1cccc(Nc2nc(N3CCOCC3)nc(N3CCOCC3)n2)c1,0,0,0,0,0,22856
N#Cc1cc2c(nc1SCC(=O)Nc1cc(Cl)ccc1Cl)C1CCN2CC1,0,0,0,?,0,20370
COc1cc2c(cc1OC)CN(CC(=O)Nc1ccc(C)cc1)CC2,0,0,0,0,0,20583
O=C(CSc1nnc2ccccn12)c1ccc(Cl)cc1,0,0,0,0,0,0
C[C@H](O)[C@@H]1CN2CCc3c([nH]c4ccccc34)[C@@H]2C[C@@H]1N(C)C(=S)NCCc1ccccc1,0,-,0,37,-,0
COc1ccc(C(=O)CSc2nc(N)nc(SC)c2C#N)cc1,0,0,0,0,0,19201
N#CC1=C(SCC(=O)NCc2ccccc2)NC(=O)CC1c1ccco1 (configuration not stated),0,0,0,0,0,0
O=C(COc1ccc(F)cc1)NNC(=O)Cn1ccc(C(F)(F)F)n1,0,-,0,0,-,0
COc1ccc(NCc2nnc(SCC(=O)c3ccc(C)cc3)o2)cc1,0,0,0,0,0,0
Cc1cnc(C(=O)OCC(=O)Nc2ncc(Cl)cc2Cl)cn1,0,-,0,0,-,0
CCc1ccc(C(=O)/C=C/c2ccc([N+](=O)[O-])o2)cc1,0,0,0,0,59,0
O=S(=O)(NCc1cccs1)c1cccc2cccnc12,0,0,0,0,0,17165
COc1ccc2[nH]c3c(c2c1)CCN1C(=O)C(CC(=O)NCc2ccc(OC)c(OC)c2)C[C@H](C(=O)N2CCCCC2)[C@@]31CCc1ccccc1 (some centres not stated),0,-,0,0,-,0
Cc1c(C(=O)NCc2ccccn2)sc2nc(-c3ccccc3)cn12,0,0,0,0,0,0
SMILES,Anthrax LF prot,SARS 3CLpro inh,BoNT-F LC inh,BoNT A protease,BJeLR lethal,Autofluor counter
CCc1ccccc1NC(=O)CSc1nnc(-c2ccco2)n1N,0,0,0,0,0,0
COC(=O)c1ccc(NC(=O)CSc2nnc(-c3ccncc3)n2N)cc1,0,0,0,?,0,20637
O=C(Nc1nncs1)c1cccc(S(=O)(=O)N2CCCC2)c1,0,0,0,0,0,0
CS(=O)(=O)Nc1ccc(S(=O)(=O)NCCc2ccccc2)cc1,0,0,0,0,0,24049
COc1ccccc1N1CCN(C2CCCN(C(=O)CCc3ccccn3)C2)CC1 (configuration not stated),0,0,0,0,0,0
COc1ccc(Cc2nc3ccc(S(=O)(=O)N4CCOCC4)cc3[nH]2)cc1OC,0,0,0,0,0,24349
CCCCNC(=O)c1cc(-c2ccc(OC)cc2)on1,0,0,0,0,0,0
CCCn1nnnc1NCc1ccc(OC)cc1OC,0,0,0,0,0,0
CNC(=O)Cn1c(=O)n(C)c2ccccc21,0,0,0,0,0,0
Cc1cc(NC(=O)c2ccc3sc([C@@H]4O[C@H](CO)[C@H](O)[C@H](O)[C@H]4O)nc3c2)n(C)n1,0,-,0,0,-,0
CCN(CC)S(=O)(=O)c1csc(C(=O)OCC(=O)c2ccccc2)c1,0,0,0,0,0,17304
O=Cc1cc2ccccc2nc1SCc1ccc(Cl)c(Cl)c1,0,0,0,0,55,0
CCOC(=O)C(CC)n1cnc2c(nnn2-c2ccc(OC)cc2)c1=O (configuration not stated),0,0,0,0,0,17635
COc1ccc(CNc2oc(Cc3cccc4ccccc34)nc2C#N)cc1,0,0,0,0,0,0
CCOC(=O)N1CCC(NC(=O)c2cc(C)c3c(C)nn(-c4ccccc4)c3n2)CC1,0,0,0,0,0,19067
CC(=NNC(=S)SCc1ccccc1)c1ccccn1,57,-,83,42,-,0
Cc1ccc(S(=O)(=O)N2C[C@H]3[C@H]4C(=O)N(c5ccccc5)C(=O)[C@H]4C[C@H](OC(=O)NCc4ccccc4F)[C@@]3(O)C2)cc1,0,-,0,0,-,0
CC(C)(C)NC(=O)COc1ccc(-c2ccccc2)cc1,0,0,0,0,0,17169
Brc1ccc(CNCc2cccs2)cc1,0,0,0,0,0,0
CCOC(=O)c1c(NC(=O)c2ccc(C)cc2)sc2c1CC(C)(C)OC2,0,0,0,0,0,0
Cc1cccc(NC(=O)CSc2nnc(-c3ccccc3)n2N)c1,0,0,0,?,0,20752
O=C(NCCC1=CCCCC1)c1cnc2n(c1=O)CCS2,0,0,0,0,0,24855
O=[N+]([O-])c1cc(Br)c(O)c(/C=N/Nc2nnnn2-c2cccc3ccccc23)c1,0,0,0,0,0,22718
CCC(C)NC(=O)CSc1nnc(-c2ccc(OC)c(OC)c2)c(-c2ccc(OC)c(OC)c2)n1 (configuration not stated),0,0,0,0,0,0
COc1cc(SC)ccc1C(=O)NCC1CCCCC1,0,0,0,0,0,0
SMILES,Anthrax LF prot,SARS 3CLpro inh,BoNT-F LC inh,BoNT A protease,BJeLR lethal,Autofluor counter
Nc1nnc(-c2ccccc2)s1,0,0,0,0,0,23348
N#CCC1c2ccccc2CCN1C(=O)Nc1cccc(Cl)c1 (configuration not stated),0,0,0,0,0,23621
O=c1cc(-c2c(F)c(F)c(F)c(F)c2F)oc2c(F)c(F)c(F)c(F)c12,-,0,-,-,0,-
COc1ccc(OCC(=O)Nc2nonc2NC(=O)COc2ccc(OC)cc2)cc1,0,0,0,0,0,0
COc1cccc(-c2nnc(SCC(=O)Nc3ccc(OC)c(OC)c3)n2N)c1,0,0,0,0,0,23134
Cc1ccccc1OCc1nc2ccc(S(=O)(=O)N3CCOCC3)cc2[nH]1,0,0,0,0,-,22238
COc1cc(/C=N/N2CCN(c3ccccc3OC)CC2)ccc1OC(C)=O,42.2,0,?,0,0,0
